Test results as given in PMC7862700, “An all-to-all approach to the identification of sequence-specific readers for epigenetic DNA modifications on cytosine”.

Legend:
Experiment in all cases: DAPPL (digital affinity profiling via proximity ligation, sequencing); 10 mM Tris-HCl pH 7.5, 50 mM NaCl, 1 mM DTT, 4% glycerol, room temperature, 30 min; GST-TFs on glutathione beads, 16-mer random dsDNA library, 0.1% formaldehyde crosslink after washing; high values mean tight binding
FLI1 = biological target: T1, FLI1 (Homo sapiens, UniProt Q01543 1-452); settings: protein: recombinant; tags: N-terminal GST; dsDNA, one strand shown
T1 sequence: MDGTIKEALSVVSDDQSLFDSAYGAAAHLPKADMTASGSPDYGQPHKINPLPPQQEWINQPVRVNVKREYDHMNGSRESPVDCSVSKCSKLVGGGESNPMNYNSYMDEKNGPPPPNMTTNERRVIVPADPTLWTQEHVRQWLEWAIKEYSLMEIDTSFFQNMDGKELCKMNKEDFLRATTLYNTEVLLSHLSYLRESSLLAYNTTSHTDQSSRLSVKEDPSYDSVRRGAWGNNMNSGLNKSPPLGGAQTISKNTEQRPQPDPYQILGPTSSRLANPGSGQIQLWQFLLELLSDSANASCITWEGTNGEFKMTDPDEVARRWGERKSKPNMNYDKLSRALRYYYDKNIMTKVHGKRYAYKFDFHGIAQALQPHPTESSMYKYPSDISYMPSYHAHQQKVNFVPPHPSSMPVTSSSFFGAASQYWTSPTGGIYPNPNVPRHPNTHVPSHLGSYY
Method in brief: (§1)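 Sequencing on an Illumina NextSeq500 followed washing, crosslinking with 0.1% formaldehyde, proximity ligation (BsaI/T4 ligase, 1 h, 37 °C) and PCR amplification of pools that had been incubated for 30 min at room temperature with 200 nmole of a random double-stranded 16-mer DNA library in Tris/NaCl/DTT/glycerol buffer. Each pool held DNA-barcoded human transcription factors, expressed in yeast as GST fusions and captured on glutathione beads, plus a tag-only sample. Binding signal is a hexamer's read frequency for a factor divided by its frequency in the tag-only sample.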

ELK1 = biological target: T2, ELK1 (Homo sapiens, UniProt P19419 1-428); settings: protein: recombinant; tags: N-terminal GST; dsDNA, one strand shown
T2 sequence: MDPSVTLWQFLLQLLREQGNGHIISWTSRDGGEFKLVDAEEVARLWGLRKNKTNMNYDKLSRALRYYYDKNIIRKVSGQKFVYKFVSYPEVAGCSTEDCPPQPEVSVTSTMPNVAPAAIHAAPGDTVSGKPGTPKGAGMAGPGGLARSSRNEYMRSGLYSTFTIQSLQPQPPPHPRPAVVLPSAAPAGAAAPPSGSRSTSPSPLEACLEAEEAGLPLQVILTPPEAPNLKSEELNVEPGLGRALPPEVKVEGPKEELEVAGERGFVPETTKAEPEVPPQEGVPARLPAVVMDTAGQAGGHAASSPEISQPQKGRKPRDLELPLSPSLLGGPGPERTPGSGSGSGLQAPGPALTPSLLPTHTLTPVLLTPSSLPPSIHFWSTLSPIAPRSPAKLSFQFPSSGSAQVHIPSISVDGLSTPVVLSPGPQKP
Method in brief: as §1

GABPA = biological target: T3, GABPA (Homo sapiens, UniProt Q06546 1-454); settings: protein: recombinant; tags: N-terminal GST; dsDNA, one strand shown
T3 sequence: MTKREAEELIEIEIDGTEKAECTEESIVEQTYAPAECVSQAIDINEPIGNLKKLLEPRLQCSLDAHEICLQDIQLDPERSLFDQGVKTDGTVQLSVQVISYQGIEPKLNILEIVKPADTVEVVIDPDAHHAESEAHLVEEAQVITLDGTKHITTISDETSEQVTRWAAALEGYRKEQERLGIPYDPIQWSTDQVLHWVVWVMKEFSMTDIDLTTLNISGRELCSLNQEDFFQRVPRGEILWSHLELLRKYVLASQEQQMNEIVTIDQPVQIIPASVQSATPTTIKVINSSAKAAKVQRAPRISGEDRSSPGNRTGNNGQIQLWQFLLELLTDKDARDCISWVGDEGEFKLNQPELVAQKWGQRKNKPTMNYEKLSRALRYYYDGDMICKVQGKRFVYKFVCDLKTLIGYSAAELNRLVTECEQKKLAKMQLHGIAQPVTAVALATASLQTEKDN
Method in brief: as §1

ERG = biological target: T4, ERG (Homo sapiens, UniProt P11308 1-479); settings: protein: recombinant; tags: N-terminal GST; dsDNA, one strand shown
T4 sequence: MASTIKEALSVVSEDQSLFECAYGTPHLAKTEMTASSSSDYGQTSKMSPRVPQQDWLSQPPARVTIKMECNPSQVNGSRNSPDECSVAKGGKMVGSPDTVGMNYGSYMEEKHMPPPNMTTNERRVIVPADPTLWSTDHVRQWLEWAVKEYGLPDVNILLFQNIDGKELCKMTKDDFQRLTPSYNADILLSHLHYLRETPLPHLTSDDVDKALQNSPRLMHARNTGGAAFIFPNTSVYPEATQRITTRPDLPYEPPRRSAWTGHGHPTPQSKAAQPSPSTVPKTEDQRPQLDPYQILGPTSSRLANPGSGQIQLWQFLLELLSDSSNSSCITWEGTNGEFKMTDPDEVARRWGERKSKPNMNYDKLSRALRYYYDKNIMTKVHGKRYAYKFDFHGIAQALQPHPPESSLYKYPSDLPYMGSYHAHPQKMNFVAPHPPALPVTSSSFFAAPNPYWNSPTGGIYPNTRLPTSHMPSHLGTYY
Method in brief: as §1

ELF1 = ELF1 (Homo sapiens, UniProt P32519 1-619); settings: protein: recombinant; tags: N-terminal GST; dsDNA, one strand shown
ELF1, sequence (P32519 whole entry): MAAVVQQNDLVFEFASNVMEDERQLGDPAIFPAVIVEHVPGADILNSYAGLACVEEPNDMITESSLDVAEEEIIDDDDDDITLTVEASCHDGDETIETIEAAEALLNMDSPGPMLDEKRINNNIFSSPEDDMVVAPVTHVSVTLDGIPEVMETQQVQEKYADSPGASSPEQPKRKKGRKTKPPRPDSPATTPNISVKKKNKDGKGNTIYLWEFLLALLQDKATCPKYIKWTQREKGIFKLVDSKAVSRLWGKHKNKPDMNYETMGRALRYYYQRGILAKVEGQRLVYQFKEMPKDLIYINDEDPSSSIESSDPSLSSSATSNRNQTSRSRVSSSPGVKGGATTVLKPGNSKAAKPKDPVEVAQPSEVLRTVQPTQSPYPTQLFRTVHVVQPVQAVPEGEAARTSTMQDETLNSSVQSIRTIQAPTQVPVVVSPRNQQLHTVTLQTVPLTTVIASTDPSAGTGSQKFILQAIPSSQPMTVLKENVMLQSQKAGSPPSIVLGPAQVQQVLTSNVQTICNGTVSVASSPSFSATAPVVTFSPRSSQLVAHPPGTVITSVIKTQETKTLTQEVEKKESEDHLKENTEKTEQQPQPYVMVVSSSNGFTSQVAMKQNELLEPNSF
Method in brief: as §1

EHF = biological target: T5, EHF (Homo sapiens, UniProt Q9NZC4 1-300); settings: protein: recombinant; tags: N-terminal GST; dsDNA, one strand shown
T5 sequence: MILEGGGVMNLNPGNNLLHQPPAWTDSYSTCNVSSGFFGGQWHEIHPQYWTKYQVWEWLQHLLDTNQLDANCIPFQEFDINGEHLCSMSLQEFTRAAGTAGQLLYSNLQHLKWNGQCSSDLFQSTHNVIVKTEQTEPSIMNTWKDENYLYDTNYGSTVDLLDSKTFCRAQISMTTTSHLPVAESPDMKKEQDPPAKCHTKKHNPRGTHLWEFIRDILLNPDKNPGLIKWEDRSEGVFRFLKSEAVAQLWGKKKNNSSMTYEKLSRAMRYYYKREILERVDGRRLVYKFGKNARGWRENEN
Method in brief: as §1

SPI1 = SPI1 (Homo sapiens, UniProt P17947 1-270); settings: protein: recombinant; tags: N-terminal GST; dsDNA, one strand shown
Method in brief: as §1

SPIB = SPIB (Homo sapiens, UniProt Q01892 1-262); settings: protein: recombinant; tags: N-terminal GST; dsDNA, one strand shown
SPIB, sequence (Q01892 whole entry): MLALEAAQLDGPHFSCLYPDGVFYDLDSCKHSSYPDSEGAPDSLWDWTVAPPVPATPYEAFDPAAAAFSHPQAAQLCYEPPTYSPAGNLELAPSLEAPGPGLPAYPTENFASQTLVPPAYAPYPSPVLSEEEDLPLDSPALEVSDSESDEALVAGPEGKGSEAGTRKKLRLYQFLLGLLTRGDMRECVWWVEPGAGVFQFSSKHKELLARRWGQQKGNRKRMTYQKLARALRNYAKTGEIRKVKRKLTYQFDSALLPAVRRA
Method in brief: as §1

ELK3 = biological target: T6, ELK3 (Homo sapiens, UniProt P41970 1-407); settings: protein: recombinant; tags: N-terminal GST; dsDNA, one strand shown
T6 sequence: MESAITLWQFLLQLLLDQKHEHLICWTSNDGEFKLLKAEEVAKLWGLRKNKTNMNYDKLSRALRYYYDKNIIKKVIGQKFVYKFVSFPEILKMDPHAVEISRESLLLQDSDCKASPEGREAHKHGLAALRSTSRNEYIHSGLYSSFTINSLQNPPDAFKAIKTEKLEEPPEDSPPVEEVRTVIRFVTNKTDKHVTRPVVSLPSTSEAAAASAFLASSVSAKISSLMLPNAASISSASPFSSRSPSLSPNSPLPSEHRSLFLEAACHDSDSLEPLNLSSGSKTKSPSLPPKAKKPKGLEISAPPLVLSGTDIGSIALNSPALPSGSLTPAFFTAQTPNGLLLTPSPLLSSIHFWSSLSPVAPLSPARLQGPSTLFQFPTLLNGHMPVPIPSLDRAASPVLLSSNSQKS
Method in brief: as §1

FEV = biological target: T7, FEV (Homo sapiens, UniProt Q99581 1-238); settings: protein: recombinant; tags: N-terminal GST; dsDNA, one strand shown
T7 sequence: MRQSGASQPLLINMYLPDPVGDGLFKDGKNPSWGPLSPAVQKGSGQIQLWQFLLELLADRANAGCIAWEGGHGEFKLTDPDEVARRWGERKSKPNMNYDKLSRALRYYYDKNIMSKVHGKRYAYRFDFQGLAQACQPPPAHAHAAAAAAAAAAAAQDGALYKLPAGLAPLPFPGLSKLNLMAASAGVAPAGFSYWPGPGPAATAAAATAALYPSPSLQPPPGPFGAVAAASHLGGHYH
Method in brief: as §1

ETV5 = ETV5 (Homo sapiens, UniProt P41161 1-510); settings: protein: recombinant; tags: N-terminal GST; dsDNA, one strand shown
ETV5, sequence (P41161 whole entry): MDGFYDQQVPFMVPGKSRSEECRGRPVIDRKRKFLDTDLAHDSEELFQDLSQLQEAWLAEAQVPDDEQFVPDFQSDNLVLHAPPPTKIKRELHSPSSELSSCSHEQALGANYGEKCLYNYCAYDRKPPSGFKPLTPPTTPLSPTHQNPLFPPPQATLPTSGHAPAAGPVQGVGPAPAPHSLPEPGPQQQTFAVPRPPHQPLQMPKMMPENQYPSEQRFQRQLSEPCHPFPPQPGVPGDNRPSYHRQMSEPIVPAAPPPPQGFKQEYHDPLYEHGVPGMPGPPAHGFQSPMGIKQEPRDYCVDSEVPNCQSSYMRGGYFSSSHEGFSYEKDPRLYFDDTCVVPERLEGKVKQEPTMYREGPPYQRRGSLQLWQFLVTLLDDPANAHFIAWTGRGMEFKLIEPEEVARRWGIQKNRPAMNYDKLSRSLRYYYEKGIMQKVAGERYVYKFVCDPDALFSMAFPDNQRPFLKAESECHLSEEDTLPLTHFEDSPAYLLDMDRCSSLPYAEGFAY
Method in brief: as §1

HSF1 = HSF1 (Homo sapiens, UniProt Q00613 1-529); settings: protein: recombinant; tags: N-terminal GST; chain copies: 3; dsDNA, one strand shown
HSF1, sequence (Q00613 whole entry): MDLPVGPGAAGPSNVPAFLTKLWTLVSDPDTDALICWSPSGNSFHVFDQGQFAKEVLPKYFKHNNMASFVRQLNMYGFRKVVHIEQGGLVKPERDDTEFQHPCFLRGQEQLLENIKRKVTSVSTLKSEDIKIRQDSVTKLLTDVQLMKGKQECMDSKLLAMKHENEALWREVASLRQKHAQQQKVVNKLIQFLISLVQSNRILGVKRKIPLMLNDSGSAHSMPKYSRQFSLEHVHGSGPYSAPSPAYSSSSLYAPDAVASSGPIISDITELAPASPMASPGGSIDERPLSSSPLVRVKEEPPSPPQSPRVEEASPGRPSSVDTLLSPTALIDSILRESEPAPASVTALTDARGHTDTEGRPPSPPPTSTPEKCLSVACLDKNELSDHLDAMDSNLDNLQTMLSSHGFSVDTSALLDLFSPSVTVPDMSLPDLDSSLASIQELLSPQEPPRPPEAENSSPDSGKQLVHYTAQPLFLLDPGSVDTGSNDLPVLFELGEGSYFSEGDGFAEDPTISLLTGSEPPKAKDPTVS
Method in brief: as §1

SPIC = biological target: T8, SPIC (Homo sapiens, UniProt Q8N5J4 1-248); settings: protein: recombinant; tags: N-terminal GST; dsDNA, one strand shown
T8 sequence: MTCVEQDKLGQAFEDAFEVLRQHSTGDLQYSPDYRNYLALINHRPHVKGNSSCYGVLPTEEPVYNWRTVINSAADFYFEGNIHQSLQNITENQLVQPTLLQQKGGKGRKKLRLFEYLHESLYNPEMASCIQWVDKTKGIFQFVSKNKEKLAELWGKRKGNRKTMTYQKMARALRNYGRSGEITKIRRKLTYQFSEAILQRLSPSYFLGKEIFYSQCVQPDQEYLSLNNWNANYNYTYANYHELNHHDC
Method in brief: as §1

ELF4 = ELF4 (Homo sapiens, UniProt Q99607 1-663); settings: protein: recombinant; tags: N-terminal GST; dsDNA, one strand shown
ELF4, sequence (Q99607 whole entry): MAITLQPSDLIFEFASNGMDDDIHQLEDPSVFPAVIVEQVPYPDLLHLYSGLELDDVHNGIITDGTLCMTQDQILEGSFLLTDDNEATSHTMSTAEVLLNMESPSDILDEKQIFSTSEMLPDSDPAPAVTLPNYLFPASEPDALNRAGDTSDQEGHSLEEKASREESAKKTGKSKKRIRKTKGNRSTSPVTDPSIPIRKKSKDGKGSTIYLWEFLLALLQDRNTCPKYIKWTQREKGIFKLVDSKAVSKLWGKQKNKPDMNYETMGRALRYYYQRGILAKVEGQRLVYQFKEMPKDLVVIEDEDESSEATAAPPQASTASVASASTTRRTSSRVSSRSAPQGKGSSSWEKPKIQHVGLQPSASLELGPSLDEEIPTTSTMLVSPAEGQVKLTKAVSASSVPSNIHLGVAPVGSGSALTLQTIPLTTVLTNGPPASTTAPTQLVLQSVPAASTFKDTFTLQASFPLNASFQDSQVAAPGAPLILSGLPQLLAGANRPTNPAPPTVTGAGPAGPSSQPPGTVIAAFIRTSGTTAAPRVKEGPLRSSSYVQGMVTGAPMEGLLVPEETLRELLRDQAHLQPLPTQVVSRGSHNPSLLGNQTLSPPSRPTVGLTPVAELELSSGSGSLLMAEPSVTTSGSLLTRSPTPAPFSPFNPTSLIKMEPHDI
Method in brief: as §1

ELK4 = biological target: T9, ELK4 (Homo sapiens, UniProt P28324-2 1-405); settings: protein: recombinant; tags: N-terminal GST; dsDNA, one strand shown
T9 sequence: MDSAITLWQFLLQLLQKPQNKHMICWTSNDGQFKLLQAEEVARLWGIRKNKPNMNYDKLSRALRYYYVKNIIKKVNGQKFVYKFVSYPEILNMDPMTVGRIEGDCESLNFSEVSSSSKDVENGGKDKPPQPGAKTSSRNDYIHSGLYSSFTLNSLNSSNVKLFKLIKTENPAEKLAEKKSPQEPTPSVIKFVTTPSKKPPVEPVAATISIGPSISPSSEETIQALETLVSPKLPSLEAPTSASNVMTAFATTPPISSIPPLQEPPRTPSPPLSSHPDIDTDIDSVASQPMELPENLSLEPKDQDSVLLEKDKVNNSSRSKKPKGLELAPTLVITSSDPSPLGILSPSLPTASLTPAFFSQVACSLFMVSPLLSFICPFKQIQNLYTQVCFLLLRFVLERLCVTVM
Method in brief: as §1

ETV2 = biological target: T10, ETV2 (Homo sapiens, UniProt O00321 1-342); settings: protein: recombinant; tags: N-terminal GST; dsDNA, one strand shown
T10 sequence: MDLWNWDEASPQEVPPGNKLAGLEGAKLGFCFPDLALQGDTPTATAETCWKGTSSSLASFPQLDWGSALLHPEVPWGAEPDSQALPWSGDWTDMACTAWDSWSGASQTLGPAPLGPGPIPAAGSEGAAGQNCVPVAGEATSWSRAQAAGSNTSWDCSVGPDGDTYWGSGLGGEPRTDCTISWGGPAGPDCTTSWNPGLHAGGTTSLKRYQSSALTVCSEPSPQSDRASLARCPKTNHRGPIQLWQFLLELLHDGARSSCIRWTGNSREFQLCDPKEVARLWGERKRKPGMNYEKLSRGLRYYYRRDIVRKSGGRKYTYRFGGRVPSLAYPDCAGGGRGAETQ
Method in brief: as §1

ELF3 = biological target: T11, ELF3 (Homo sapiens, UniProt P78545 1-371); settings: protein: recombinant; tags: N-terminal GST; dsDNA, one strand shown
T11 sequence: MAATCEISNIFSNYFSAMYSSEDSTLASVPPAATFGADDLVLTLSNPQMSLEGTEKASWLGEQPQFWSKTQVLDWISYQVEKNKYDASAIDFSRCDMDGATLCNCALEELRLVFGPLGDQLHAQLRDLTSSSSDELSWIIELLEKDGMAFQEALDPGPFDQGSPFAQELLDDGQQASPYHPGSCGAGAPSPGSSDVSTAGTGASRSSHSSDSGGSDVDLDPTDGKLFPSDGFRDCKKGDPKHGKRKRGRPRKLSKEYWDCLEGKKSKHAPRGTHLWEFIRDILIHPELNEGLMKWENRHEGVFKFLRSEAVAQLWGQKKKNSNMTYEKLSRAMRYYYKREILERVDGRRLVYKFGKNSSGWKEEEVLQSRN
Method in brief: as §1

CRX = CRX (Homo sapiens, UniProt O43186 1-299); settings: protein: recombinant; tags: N-terminal GST; dsDNA, one strand shown
CRX, sequence (O43186 whole entry): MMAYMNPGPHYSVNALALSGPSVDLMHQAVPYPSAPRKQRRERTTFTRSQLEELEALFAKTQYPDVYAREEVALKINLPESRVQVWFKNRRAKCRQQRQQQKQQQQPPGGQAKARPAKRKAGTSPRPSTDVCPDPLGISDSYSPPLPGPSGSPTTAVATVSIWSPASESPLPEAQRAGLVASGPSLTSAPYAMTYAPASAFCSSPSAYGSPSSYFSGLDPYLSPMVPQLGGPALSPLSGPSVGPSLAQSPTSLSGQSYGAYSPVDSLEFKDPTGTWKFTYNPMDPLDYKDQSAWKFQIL
Method in brief: as §1

ETV1 = ETV1 (Homo sapiens, UniProt P50549 1-477); settings: protein: recombinant; tags: N-terminal GST; dsDNA, one strand shown
ETV1, sequence (P50549 whole entry): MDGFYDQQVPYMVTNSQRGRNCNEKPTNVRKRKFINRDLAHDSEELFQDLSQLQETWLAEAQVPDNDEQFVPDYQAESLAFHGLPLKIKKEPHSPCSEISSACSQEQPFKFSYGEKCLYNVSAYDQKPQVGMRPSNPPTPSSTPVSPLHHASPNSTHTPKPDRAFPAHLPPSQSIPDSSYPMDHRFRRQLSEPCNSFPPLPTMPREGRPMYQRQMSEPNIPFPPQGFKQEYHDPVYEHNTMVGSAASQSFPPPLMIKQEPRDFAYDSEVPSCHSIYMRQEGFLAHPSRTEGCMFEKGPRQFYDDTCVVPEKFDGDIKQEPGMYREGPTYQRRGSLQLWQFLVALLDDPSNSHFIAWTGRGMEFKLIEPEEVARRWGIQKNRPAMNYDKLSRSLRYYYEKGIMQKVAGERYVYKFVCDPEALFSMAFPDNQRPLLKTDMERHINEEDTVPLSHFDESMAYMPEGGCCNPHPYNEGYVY
Method in brief: as §1

Sequence: ACTCTT
- binding signal (FLI1): 1.17 fold enrichment (6-mer frequency, TF over GST control)
- binding signal (ELK1): 1.24 fold enrichment (6-mer frequency, TF over GST control)
- binding signal (GABPA): 1.22 fold enrichment (6-mer frequency, TF over GST control)
- binding signal (ERG): 1.24 fold enrichment (6-mer frequency, TF over GST control)
- binding signal (ELF1): 1.25 fold enrichment (6-mer frequency, TF over GST control)
- binding signal (EHF): 1.2 fold enrichment (6-mer frequency, TF over GST control)
- binding signal (SPI1): 1.19 fold enrichment (6-mer frequency, TF over GST control)
- binding signal (SPIB): 1.25 fold enrichment (6-mer frequency, TF over GST control)
- binding signal (ELK3): 1.47 fold enrichment (6-mer frequency, TF over GST control)
- binding signal (FEV): 1.18 fold enrichment (6-mer frequency, TF over GST control)
- binding signal (ETV5): 1.29 fold enrichment (6-mer frequency, TF over GST control)
- binding signal (HSF1): 1.12 fold enrichment (6-mer frequency, TF over GST control)
- binding signal (SPIC): 1.3 fold enrichment (6-mer frequency, TF over GST control)
- binding signal (ELF4): 1.26 fold enrichment (6-mer frequency, TF over GST control)
- binding signal (ELK4): 1.35 fold enrichment (6-mer frequency, TF over GST control)
- binding signal (ETV2): 1.31 fold enrichment (6-mer frequency, TF over GST control)
- binding signal (ELF3): 1.14 fold enrichment (6-mer frequency, TF over GST control)
- binding signal (CRX): 1.19 fold enrichment (6-mer frequency, TF over GST control)
- binding signal (ETV1): 1.33 fold enrichment (6-mer frequency, TF over GST control)
